Measured values reported in the supplement of paper PMC12350171.
Counter-ions that a name gives are not always drawn. Values without a mark were called inactive.

What follows are compounds tested on Yersinia pseudotuberculosis (assay: growth AUC normalised to DMSO control (fraction of control); higher = less growth inhibition, active = hit call of the paper). Settings: 20 µM.
Outline: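 For the AUC endpoint, growth curves were integrated by the trapezoidal rule up to the exponential-to-stationary transition and normalised to DMSO controls on the same plate. The curves came from OD578 readings taken hourly for 24 h, in three biological replicates. Pathogens had been passaged anaerobically twice and inoculated at an OD578 of 0.01 into pre-reduced mGAM plates carrying 20 μM compound and 1% DMSO, sealed with breathable membranes. Medium for Haemophilus parainfluenzae also contained hemin and NAD.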

SMILES | growth AUC normalised to DMSO control
CN1CCCCC1CCN1c2ccccc2Sc2ccc([S+](C)[O-])cc21 (stereo not given) [Mesoridazine besylate] | 1.01
CC(C)NCC(O)c1ccc(O)c(O)c1 (single isomer, unassigned; (-)) [(-) Isoproterenol hydrochloride] | 1.02
CO/N=C(\C(=O)N[C@@H]1C(=O)N2C(C(=O)O)=C(C[N+]3(C)CCCC3)CS[C@H]12)c1csc(N)n1 [Cefepime hydrochloride] | 0.049 (active)
N=C(N)N1CCc2ccccc2C1 [Debrisoquin sulfate] | 1.01
CC(=O)O[C@]1(C(C)=O)CC[C@H]2[C@@H]3C=C(C)C4=CC(=O)CC[C@]4(C)[C@H]3CC[C@@]21C [Megestrol acetate] | 1.05
N=C(N=C(N)N)N1CCOCC1 [Moroxidine hydrochloride] | 0.965
c1ccc2[nH]c(-c3cscn3)nc2c1 [Tiabendazole] | 0.975
CN(C)[C@@H]1C(=O)C(C(N)=O)=C(O)[C@@]2(O)C(=O)C3=C(O)c4c(O)ccc(Cl)c4[C@@H](O)[C@H]3C[C@@H]12 [Demeclocycline hydrochloride] | 0.0357 (active)
COc1c2occc2c(OC)c2c(=O)cc(C)oc12 [Khellin] | 1.01
CN1CCN(C(c2ccccc2)c2ccccc2)CC1 [Cyclizine hydrochloride] | 0.995

These compounds were tested on P. vulgatus RND KO (assay: growth AUC normalised to DMSO control (median) (fraction of control); higher = less growth inhibition, active = hit call of the paper). Settings: 20 µM.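 Note: active when median AUC fell below 0.1.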
Outline: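 For normalised area under the curve, growth curves were truncated at entry into stationary phase, integrated by the trapezoidal rule and divided against vehicle wells on the same plate. The curves came from strains passaged twice overnight without oxygen and then grown in mGAM in 96-well plates at a starting OD578 of 0.01. Each well held an approved-drug library compound at 20 μM with 1% DMSO, and OD578 was read hourly for 24 h in an anaerobic incubator. Values are medians of three biological replicates.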

SMILES | growth AUC normalised to DMSO control
Cc1ccc(S(=O)(=O)NC(=O)NN2CC3CCCC3C2)cc1 (stereo not given) [Gliclazide] | 0.999
O=c1[nH]cc(F)c(=O)[nH]1 [5-fluorouracil] | 0.0695 (active)
COC(=O)C1=C(C)NC(C)=C(C(=O)OC)C1c1ccccc1[N+](=O)[O-] [Nifedipine] | 0.987
COc1ccc(CN(CCN(C)C)c2ccccn2)cc1 [Pyrilamine maleate] | 0.986
Cc1c(Cl)cccc1Nc1ccccc1C(=O)O [Tolfenamic acid] | 0.802
C[C@@](Cc1ccc(O)c(O)c1)(NN)C(=O)O [Carbidopa] | 0.99
CCN(CC)CCCC(C)Nc1ccnc2cc(Cl)ccc12 (stereo not given) [Chloroquine diphosphate] | 1.02
c1ccc(-c2ccc(C(c3ccccc3)n3ccnc3)cc2)cc1 (stereo not given) [Bifonazole] | 0.983
C[C@H](CS)C(=O)N1CCC[C@H]1C(=O)O [Captopril] | 1.01
Nc1ccc(C(=O)NCC(=O)O)cc1 [Aminohippuric acid] | 0.992
CC(C(=O)O)c1ccc(N2Cc3ccccc3C2=O)cc1 (stereo not given) [Indoprofen] | 0.975
CO[C@@]1(NC(=O)Cc2cccs2)C(=O)N2C(C(=O)O)=C(COC(N)=O)CS[C@@H]21 [Cefoxitin sodium salt] | 0.018 (active)
CN1CCN(CCCN2c3ccccc3Sc3ccc(C(F)(F)F)cc32)CC1 [Trifluoperazine dihydrochloride] | 0.974
CN(C)CCOc1ccc(/C(=C(/CCCl)c2ccccc2)c2ccccc2)cc1 [Toremifene] | 0.973
O=C1Nc2ccc(Cl)cc2[C@@](C#CC2CC2)(C(F)(F)F)O1 [Efavirenz] | 0.715
CO[C@@H]1[C@@H](O[C@@H]2O[C@H](C)[C@@H](O[C@H]3C[C@@](C)(O)[C@@H](OC(=O)CC(C)C)[C@H](C)O3)[C@H](N(C)C)[C@H]2O)[C@@H](CC=O)C[C@@H](C)[C@@H](O)/C=C/C=C/C[C@@H](C)OC(=O)C[C@H]1OC(C)=O [Josamycin] | 0.0124 (active)
O=C(NCCNCC(O)COc1ccc(O)cc1)N1CCOCC1 (stereo not given) [Xamoterol hemifumarate] | 0.991
CCN(CC)CCCC(C)Nc1c2ccc(Cl)cc2nc2ccc(OC)cc12 (stereo not given) [Quinacrine dihydrochloride hydrate] | 1.01
C[C@H]1C[C@H]2[C@@H]3CCC4=CC(=O)C=C[C@]4(C)[C@@]3(F)[C@@H](O)C[C@]2(C)[C@@]1(O)C(=O)CO [Betamethasone] | 0.986
CCCCC(CC)CNC(=N)NC(=N)NCCCCCCNC(=N)NC(=N)NCC(CC)CCCC (stereo not given) [Alexidine dihydrochloride] | 0.0131 (active)
